Source: PubChem BioAssay (EPA / NIEHS)
Inconclusive results are not listed. Calls of active or inactive are those of the source. The calls were made as follows: active = hit-call score of the fitted dose curve at least 0.9, where 1 is the maximum; inconclusive = response in the unintended direction; inactive = score below 0.9.

Biological target: Estrogen receptor (Homo sapiens) (UniProt P03372)
Experiment: ATG_ERa_TRANS: Attagene TRANS-FACTORIAL HepG2 Assay for human Estrogen Receptor alpha (ERa) (AID 2282970)
Settings: HepG2 Attagene TRANS ERa GAL4 reporter, mRNA
Procedure: ATG_TRANS is a cell-based, multiplexed-readout assay that uses HepG2, a human liver cell line, with measurements taken at 24 hours after chemical dosing in a 24-well plate.ATG_ERa_TRANS is one of 30 assay component(s) measured or calculated from the ATG_TRANS assay. It is designed to make measurements of mRNA induction, a form of inducible reporter, as detected with fluorescence intensity signals by Reverse transcription polymerase chain reaction (RT-PCR) and Capillary electrophoresis technology.Data from the assay component ATG_ERa_TRANS was analyzed into 1 assay endpoint. This assay endpoint, ATG_ERa_TRANS, was analyzed in the positive analysis fitting direction relative to DMSO as the negative control and baseline of activity. Using a type of inducible reporter, measures of mRNA for gain-of-signal activity can be used to understand the reporter gene at the transcription factor-level as they relate to the gene ESR1. Furthermore, this assay endpoint can be referred to as a primary readout, because this assay has produced multiple assay endpoints where this one serves a reporter gene function. To generalize the intended target to other relatable targets, this assay endpoint is annotated to the nuclear receptor intended target family, where the subfamily is steroidal.
Human liver HepG2 cells are transiently transfected with multiple reporter transcription units (MRTUs) in 6-well plates using FuGene 6 reagent (Roche; 3 ml FuGene/1 mg DNA). The MRTU constructs are regulated by a cis-regulating element (promoter). […] A major difference between the CIS and TRANS system is that in CIS activities of endogenous TFs are measured, whereas the TRANS assay evaluates changes in activities of exogenous, chimeric NR-Gal4 proteins. […] At the end of 24 hour incubation, total RNA was isolated using TriZol reagent (Invitrogen). The isolated RNA is then reverse-transcribed using oligo(dT) primer and Mo-MLV reverse transcriptase (Invitrogen) with DNAse I (Ambion) treatment for 30 min. The one-tenth of the produced cDNA was amplified by PCR using Taq DNA polymerase (Invitrogen) and two reporter sequence-specific primers. The PCR products were fluorescently labeled by primer extension with 6-arboxyfluorescein (6-FAM) 5'-labeled reporter sequence-specific primer (2 min at 95 C, 20 s at 68 C and 10 min at 72 C) and these products were digested with 5U of HpaI (New England Biolabs) for 2h at 37 C. […] The raw capillary electrophoresis data was processed using Attagraph software (Attagene).

Chain of Estrogen receptor (Homo sapiens) (P03372 whole entry, looked up): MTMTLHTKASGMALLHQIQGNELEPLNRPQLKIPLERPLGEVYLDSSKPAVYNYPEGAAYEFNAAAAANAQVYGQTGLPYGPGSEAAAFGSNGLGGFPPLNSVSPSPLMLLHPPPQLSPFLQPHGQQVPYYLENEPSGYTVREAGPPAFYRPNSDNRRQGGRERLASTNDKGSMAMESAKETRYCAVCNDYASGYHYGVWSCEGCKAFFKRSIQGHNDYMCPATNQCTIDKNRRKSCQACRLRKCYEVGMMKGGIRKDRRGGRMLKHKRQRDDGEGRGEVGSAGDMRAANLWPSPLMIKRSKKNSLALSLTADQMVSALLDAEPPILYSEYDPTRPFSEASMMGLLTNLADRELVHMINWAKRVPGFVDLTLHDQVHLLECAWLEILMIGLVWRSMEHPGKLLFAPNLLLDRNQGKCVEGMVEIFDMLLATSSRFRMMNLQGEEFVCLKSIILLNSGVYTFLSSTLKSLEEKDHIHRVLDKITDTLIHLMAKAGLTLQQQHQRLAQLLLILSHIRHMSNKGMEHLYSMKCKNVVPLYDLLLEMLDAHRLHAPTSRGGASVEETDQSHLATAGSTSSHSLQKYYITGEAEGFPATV

Structure (SMILES) | outcome | AC50
CC[C@H](C)[C@H]1O[C@]2(C=C[C@@H]1C)C[C@@H]1C[C@@H](C/C=C(\C)[C@@H](O[C@H]3C[C@H](OC)[C@@H](O[C@H]4C[C@H](OC)[C@@H](NC)[C@H](C)O4)[C@H](C)O3)[C@@H](C)/C=C/C=C3\CO[C@@H]4[C@H](O)C(C)=C[C@@H](C(=O)O1)[C@]34O)O2 | inactive | –
Nc1c(Cl)cc([N+](=O)[O-])cc1Cl | – | 50 µM (active)
O=[N+]([O-])c1cc(C(F)(F)F)c(Cl)c([N+](=O)[O-])c1Nc1ncc(C(F)(F)F)cc1Cl | inactive | –
CNC(=O)ON=C(SC)C(=O)N(C)C | inactive | –
Cc1cc(C2CC2)nc(Nc2ccccc2)n1 | inactive | –
COP(=O)(OC)SCn1c(=O)oc2cc(Cl)cnc21 | inactive | –
CCCCOC(=O)[C@@H](C)Oc1ccc(Oc2ccc(C#N)cc2F)cc1 | inactive | –
CCc1cccc(CC)c1N(COC)C(=O)CCl | inactive | –
CNC(=O)Oc1cccc2c1OC(C)(C)O2 | inactive | –
CSc1nc(NC(C)C)nc(NC(C)C)n1 | inactive | –
